Source: PubChem
Hits are enriched below; roughly 2.2% of the tested compounds scored in any of these assays.
FUS yeast rescue: suppressors of FUS proteinopathy in yeast | S. cerevisiae FUS-expressing, growth rescue, OD600, 24 h | Potency, µM (doses to about 76.6 µM), usual class: activators | actives 0.24% (n = 390,000);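 note: plate controls were DMSO vehicle for no effect and reference control for full effect; nearly all actives have a fitted effect of over 55% in size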
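Read-out: OD at 600 nm after 24hr at 30C, reporting rescue of FUS-induced yeast toxicity. Cells at OD 0.005 in galactose (2%) minimal medium; compounds tested in a dilution series; CP55940 titration from 92uM final as control.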
aSyn rescue: alpha-synuclein toxicity inhibition in yeast. Yeast expressing alpha-synuclein, growth rescue, BacTiter-Glo, 24 h. Potency, µM (highest dose often 46.1 µM), inactives show top-dose growth rescue (activation), hits mostly activators. actives 0.14% (n = 370,000). AID 652106; note: % of control where 0% means no effect; nearly all actives have a fitted effect of over 65% in size
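Screening used galactose-induced yeast with toxic alpha-synuclein levels, exposed to compound for 24 hr at 30 deg C. Cell growth, read with BacTiter-Glo luminescence, gave the measured signal.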
Abeta yeast res: compounds reversing amyloid beta toxicity in yeast | yeast expressing A-beta42, growth rescue, OD600, 48 h; response scale: 0% DMSO, 100% iron-clioquinol control | Potency, µM (highest dose often 46.1 µM), actives largely listed as activators | actives 0.063% (n = 410,000) | AID 1347071; note: nearly all actives have a fitted effect of over 55% in size
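Yeast A-beta toxicity model in growth medium with pinned compounds, 48 h at 30 C; growth read as absorbance at 600 nm. Normalized to FeCl3/clioquinol equimolar mix (positive) and DMSO (negative).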
Mito fusion yeast: mitochondrial division inhibition or fusion activation | AID 485298 | actives 0.23% (n = 320,000) | S. cerevisiae fusion-defective mutant growth rescue, CellTiterGlo 48 h | Potency, µM (top dose mostly 46.1 µM), inactives show top-dose growth rescue (activation), most hits filed as activators; note: % of control where 0% means no effect; nearly all actives have a fitted effect of over 45% in size
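S. cerevisiae fusion-defective temperature-sensitive mutants (e.g. fzo1-1, mgm1-5) grown 48 h at 37C in YPEG (ethanol/glycerol non-fermentable) medium with 23 nl compound per well; growth rescue read as CellTiterGlo luminescence.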
TDP43 rescue: rescues yeast growth from TDP-43 toxicity; actives 1.8% (n = 410,000); Potency, µM (highest dose often 46.1 µM), inactives show at the top dose growth rescue (activation), most hits filed as activators; TDP-43 expressing yeast growth rescue, BacTiter-Glo, 24 h; AID 652104; note: % of control where 0% means no effect; nearly all actives have a fitted effect of over 50% in size
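Cell-based yeast growth screen: TDP-43 expression induced in galactose, inoculum OD600=0.02 after raffinose pregrowth to mid-log. Read-out BacTiter-Glo luminescence at 24 hr, 30 deg C; inhibition of toxicity seen as signal increase.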
Numbers without * were called inactive; i = inactive; ? = inconclusive; . = no result shown; ! = a repeat was not active. Calls come from the whole dose curve; as a rule, active = well fitted curve in the direction sought with a large enough effect; inconclusive = small, poorly fitted or top-dose-only effect, or another doubt; inactive = no such curve, though single readings can be large; an effect the other way counts as inactive or inconclusive. Potency is the fitted concentration of half-maximal effect.

SMILES | FUS yeast rescue | aSyn rescue | Abeta yeast res | Mito fusion yeast | TDP43 rescue
COc1ccc(NCc2ccc([N+](=O)[O-])s2)cc1 | i | 20.0% | i | 11.7% | ?
COc1cccc(NC(=O)CSc2nc3ccc(NC(=O)c4ccco4)cc3s2)c1 | i | . | i | . | 19.2%
COc1cc2[nH]c(C(=O)N3CCN(c4ccccc4F)CC3)cc2c(OC)c1OC | i | 13.2% | i | -16.8% | 35.5µM*
COCc1cccc(-c2csc(C(O)c3ccc(F)c(F)c3)n2)c1 (stereo not drawn) | i | ? | i | . | 20µM*
CC(=O)c1cccc(-n2c(=O)c3c4c(sc3n(Cc3ccccc3Cl)c2=O)CN(C(C)=O)CC4)c1 | i | . | i | . | -10.6%
CN(C)c1cccc(NC(=O)C2Cc3c(-c4ccccc4Oc4ccccc4)ccnc3O2)c1 (stereo not drawn) | 25.1µM* | -1.3% | i | . | 22.4%
CSc1ccc(CCNC(=O)CN2C(=O)COc3ccc(S(=O)(=O)N4CCCCCC4)cc32)cc1 | ? | -3.3% | i | . | -6.9%
CCN(C(=O)c1nn(-c2ccc(OC)c(Cl)c2)c(=O)c2c1c1ccccc1n2C)c1cc(OC)ccc1OC | i | . | i | . | -1.9%
CCOC(=O)c1c(NC(=O)c2nc(S(C)(=O)=O)ncc2Cl)sc(C(C)=O)c1C | i | . | i | . | 23.2%
Cc1ccc(N(CC(=O)N2CCN(c3ccc(Cl)cc3)CC2)S(=O)(=O)c2c(C)nn(C)c2C)cc1 | i | . | i | . | 22.0%
CCc1noc(-c2ccc(N3CCC(C)CC3)c([N+](=O)[O-])c2)n1 | i | . | i | . | 18.6%
Cc1ccc(NS(=O)(=O)c2c(C)ccc3nsnc23)c([N+](=O)[O-])c1 | i | 0.3% | i | -1.2% | 22.4µM*
CCOC(=O)C1=CCN(S(=O)(=O)c2ccc(C)cc2)C1c1ccccc1 (stereo not drawn) | i | 5.6% | i | . | 13.0%
Cc1cccc(C(=O)N2CCC(=O)N([C@H](COCc3ccc(Cl)cc3)Cc3ccccc3)CC2)c1 | ? | 21.9% | i | . | 15.8µM*
O=C(NC(=S)NCc1ccc2c(c1)OCO2)c1ccccc1 | i | 21.5% | ? | -13.1% | 15.8µM*
C[C@@H]1CCCCO[C@H](CN(C)C(=O)Nc2cccc3ccccc23)[C@@H](C)CN([C@H](C)CO)C(=O)c2cc(N(C)C)ccc2O1 | i | -1.9% | i | . | 0.0%
CC(C)(C)C(=O)Nc1nnc(SCc2ccc(F)cc2)s1 | i | . | ? | 9.3% | 17.8µM*
COc1ccc([N+](=O)[O-])cc1NC(=O)CC(C)c1ccccc1 (stereo not drawn) | i | -1.0% | ? | -2.7% | 15.8µM*
COc1ccc(Nc2cc(C)nc(-n3nc(C)cc3C)n2)cc1Cl | i | . | i | . | ?
C/C=C/C1=CC(=O)C[C@H](c2ccc3c(c2)OCO3)C1 | i | 8.1% | i | -2.6% | 11.2µM*
COc1cc2c(C(=O)N3CCN(c4cc(Cl)ccc4C)CC3)cn(CC(C)C)c(=O)c2cc1OC | i | . | i | . | 6.2%
O=S(=O)(Nc1ccc(F)cc1F)c1ccc(Br)s1 | i | . | i | . | 20µM*
Cc1cc(C)c2c(-n3cccc3)c(C(=O)NCCCN3CCCCC3C)sc2n1 (stereo not drawn) | i | . | i | . | 1.7%
COc1ccc(-c2cc(C(=O)Nc3c(Cl)cccc3Cl)no2)cc1OC | i | . | i | . | 0.0%
Cc1cc(C)c(C#N)c(Sc2nc(C)c([N+](=O)[O-])c(C)c2C#N)n1 | i | -13.7% | i | . | 20µM*
SMILES | FUS yeast rescue | aSyn rescue | Abeta yeast res | Mito fusion yeast | TDP43 rescue
Cc1ccc(CNC(=O)c2ccc(N3CCC4(CC3)CC(c3cccc(Br)c3)=NO4)c(NC(=O)c3ccco3)c2)cc1 | ? | -2.8% | i | -9.2% | 0.4%
O=Cc1ccc(-c2ccc([N+](=O)[O-])cc2Cl)o1 | i | 1.0% | i | -0.7% | 11.2µM*
Cc1ccc(S(=O)(=O)NC(=O)COc2ccccc2C)c(C)c1 | . | 19.3% | i | 1.9% | 17.8µM*
COc1ccc(Cl)cc1S(=O)(=O)Nc1noc2ccccc12 | i | -12.5% | i | 15.0% | 10µM*
C=C1C=C(C(F)F)n2ncc(C(=O)N3CCc4ccccc4C3)c2N1 | . | -1.7% | . | . | .
COc1cc(C2Oc3ccccc3C=C2[N+](=O)[O-])cc(OC)c1OC (stereo not drawn) | i | ? | i | -12.9% | 5.01µM*
COc1cc(OC)c(NC(=O)N2CCCn3nc(C)cc32)cc1Cl | i | . | i | . | 21.1%
COc1ccccc1CNS(=O)(=O)c1ccc(Br)s1 | i | 9.9% | i | -1.3% | 12.6µM*
